PubChem BioAssay (NCI)
The panel holds about 79,000 compounds, 15% with a hit somewhere; the sample as a whole holds those more often. No stated cut-off is given here; in the data, active means growth inhibition above about 70%; inactive means the rest.

How the values were obtained:
[1] = NCI Yeast Anticancer Drug Screen. Data for the rad50 strain (AID 155);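 further: 0% = growth of vehicle-only cultures of the same strain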; conditions: S. cerevisiae rad50 strain growth inhibition; at 50.0 µM; hits give high values
Procedure, shortened: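 Inhibition values express reduced yeast growth in compound-treated cultures relative to vehicle-treated controls.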

[2] = NCI Yeast Anticancer Drug Screen. Data for the mec2-1 strain (AID 157); conditions: S. cerevisiae mec2-1 strain, at 50.0 µM, hits give high values
Procedure, shortened: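 Mutant yeast (mec2-1) grown with compound; growth inhibition relative to vehicle control reported.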

[3] = NCI Yeast Anticancer Drug Screen. Data for the sgs1 mgt1 strain (AID 161);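 further: 0% = growth of cultures given vehicle only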; conditions: S. cerevisiae sgs1 mgt1 strain, at 50.0 µM, hits give high values
Procedure, shortened: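 Percent growth inhibition was derived by comparing compound-exposed mutant yeast with vehicle-exposed cultures. The strain carries alterations in DNA damage repair.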

[4] = NCI Yeast Anticancer Drug Screen. Data for the cln2 rad14 strain (AID 165);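 further: 0% = growth equal to vehicle treated cultures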; conditions: S. cerevisiae cln2 rad14 strain, at 50.0 µM, hits give high values
Procedure, shortened: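 Readout is yeast growth inhibition versus vehicle-treated controls, using a strain with cln2 and rad14 alterations exposed to compound.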

[5] = NCI Yeast Anticancer Drug Screen. Data for the bub3 strain (AID 167); conditions: S. cerevisiae bub3 mutant strain, at 50.0 µM, hits give high values
Procedure, shortened: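 Steps: expose the mutant yeast strain to compound; grow alongside vehicle-treated cultures; measure growth; express inhibition against the vehicle cultures.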

[6] = NCI Yeast Anticancer Drug Screen. Data for the mlh1 rad18 strain (AID 175); conditions: S. cerevisiae mlh1 rad18 strain growth inhibition; at 50.0 µM; hits give high values
Procedure, shortened: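 Genetically defined yeast (DNA repair-deficient) exposed to compounds; growth inhibition determined relative to vehicle.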

Measured: growth inhibition

CC1(C)C(O)C(C)(C)C1O (centres undefined)
inactive: [1] 17.1% | [2] -17.6% | [3] 7.8% | [4] 6.95% | [5] 11.2% | [6] 10.2%

COc1ccccc1-n1on1-c1ccccc1OC
inactive: [1] 4.3% | [2] 18.1% | [3] -3.4% | [4] -30.9% | [5] 9.75% | [6] 20.1%

N/N=C(\c1ccccc1)C(Nc1ccccc1)c1ccccc1 (centres undefined)
inactive: [1] 11.2% | [2] -3.95% | [3] -2.05% | [4] -29% | [5] -5.15% | [6] 7.9%

CCOC(=O)NC(=O)c1cn(CCN2CCN(C(=O)NCCCCCCNC(=O)N3CCN(CCn4cc(C(=O)NC(=O)OCC)c(=O)[nH]c4=O)CC3)CC2)c(=O)[nH]c1=O
inactive: [1] -12.3% | [2] 14.7% | [3] -8.95% | [4] -18.6% | [5] -0.75% | [6] -11.6%

CCN(CC)CCCC(C)=O
inactive: [1] 9.25% | [2] 21.6% | [3] 28.2% | [4] 18.6% | [5] 13% | [6] 3.4%

O=C1N(Cc2ccccc2)CC2CCc3c(ccc4ccccc34)N12 (centres undefined)
inactive: [1] 11% | [2] -12.9% | [3] -1.3% | [4] -3.85% | [5] 4.85% | [6] 4.75%

Nc1nc(N)c(N=Nc2ccc([N+](=O)[O-])cc2)c(=O)[nH]1
inactive: [1] -0.9% | [2] -16.9% | [3] -12% | [4] 9% | [5] 0.7% | [6] -3.9%

CC(C)NC(=O)Nc1cccc(Cl)c1
inactive: [1] 0.75% | [2] 7.2% | [3] 17.7% | [4] -18.8% | [5] -23.2% | [6] -1%

Cc1ccc2nc(-c3cccc([N+](=O)[O-])c3)c(N=O)n2c1
inactive: [1] -0.7% | [2] 4.35% | [3] 1.05% | [4] -14.9% | [5] 2.1% | [6] 21.2%

C=C(C)[C@@H]1CC[C@]2(C)CC[C@]3(C)[C@H](CC[C@@H]4[C@@]5(C)CC[C@H](OC(=O)c6ccccc6)C(C)(C)[C@@H]5CC[C@]43C)[C@@H]12
inactive: [1] -7.6% | [2] -16.6% | [3] -26.4% | [4] 2.9% | [5] -0.65% | [6] 0%

CC(=O)Oc1ccccc1/C=C1/C=C(c2ccccc2)OC1=O
inactive: [1] 6.4% | [2] -7.55% | [3] -0.55% | [4] -39.1% | [5] -16.8% | [6] 0.2%

Cc1onc(-c2ccccc2Cl)c1C(=O)NCC(=O)O
inactive: [1] -5.55% | [2] 2.6% | [3] -3.5% | [4] 3.5% | [5] 12.7% | [6] -0.15%

CCN(CC)c1ccc(NC(=O)CCl)cc1
inactive: [1] -3.95% | [2] -12.5% | [3] -13% | [4] 1.45% | [5] -15.8% | [6] 8.2%

Cc1nc2cnc(N)nc2nc1C
inactive: [1] -6.85% | [2] -16.9% | [3] -3.65% | [4] -40.4% | [5] 0.8% | [6] 0.75%

C/C(=N/Nc1ccc([N+](=O)[O-])cc1[N+](=O)[O-])c1ccc(Sc2ccc(/C(C)=N/Nc3ccc([N+](=O)[O-])cc3[N+](=O)[O-])cc2)cc1
inactive: [1] -13.2% | [2] -21.1% | [3] -10.3% | [4] -19.4% | [5] -14.9% | [6] -23.4%

O=Cc1c(O)nc[nH]c1=O
inactive: [1] -23.9% | [2] -27.9% | [3] -4.15% | [4] 6.75% | [5] -13.4% | [6] -7.7%

N#Cc1ccc[n+](Cc2c(Cl)cccc2Cl)c1
inactive: [1] 6.6% | [2] 28.9% | [3] 23.2% | [4] 5.8% | [5] 20.6% | [6] 44.1%

ClC12CCC(Cl)(CC1)CC2
inactive: [1] 10.5% | [2] 0.65% | [3] -3.95% | [4] -50.6% | [5] -10.7% | [6] -7.95%

COC1OC(COS(C)(=O)=O)C(OS(C)(=O)=O)C(OS(C)(=O)=O)C1OS(C)(=O)=O (centres undefined)
inactive: [1] -2.8% | [2] -7.05% | [3] -26.4% | [4] -67% | [5] 1.4% | [6] 10.3%

COc1ccc([C@H]2CC3C(=O)N(c4ccc(OC)cc4)C(=O)C3c3[nH]c4ccccc4c32)cc1 (some centres undefined)
inactive: [1] -10.1% | [2] -2.95% | [3] -1.05% | [4] -64.2% | [5] -16.4% | [6] -16.9%

Clc1ccccc1CSc1cnnc(Cl)c1SCc1ccccc1Cl
inactive: [1] 28.6% | [2] 12.2% | [3] 31.6% | [4] 39.6% | [5] 5.2% | [6] 21.9%

N=C(N)c1cc(Cl)c(OCc2ccccc2)c(Cl)c1
inactive: [1] 9.7% | [2] -12.7% | [3] 1.15% | [4] -10.7% | [5] 3.85% | [6] 12.8%

CN(C)CC(CN(C)C)C(=O)c1ccccc1
inactive: [1] 8.6% | [2] 19.6% | [3] 16.3% | [4] -1% | [5] -24.1% | [6] -4.05%

Cc1ccc2nc(-c3ccc4nc(-c5ccc(N=Nc6ccc(-c7nc8ccc(-c9nc%10ccc(C)c(S(=O)(=O)O)c%10s9)cc8s7)cc6)cc5)sc4c3)sc2c1S(=O)(=O)O
inactive: [1] 12.7% | [2] -13% | [3] 21.4% | [4] -0.3% | [5] -3.2% | [6] -26.9%

COc1ccc(N=Nc2cc(OC)c(N=Nc3c(O)c4ccccc4[nH]c3=O)cc2OC)cc1
inactive: [1] 18.1% | [2] 16.8% | [3] 25.1% | [4] 13.8% | [5] -14.2% | [6] 17.1%

O=C(O)C1CC=CCC1C(=O)O (centres undefined)
inactive: [1] 8.5% | [2] -7.45% | [3] -12.4% | [4] -45.9% | [5] 1.4% | [6] 9.95%

COC(=O)c1ccc(C(=O)OC)c2nc3cc(C)c(C)cc3nc12
inactive: [1] -0.7% | [2] 20.7% | [3] 0.1% | [4] -7.1% | [5] 5.35% | [6] 12%

CC(=O)NCCc1nc(-c2nc(C(=O)NCCC(C)C)cs2)cs1
inactive: [1] 14.1% | [2] 16.6% | [3] -2% | [4] -23.4% | [5] 6.8% | [6] 5.9%

C=CCn1c(=S)sc2c(C(=O)OCC)c3c(C)cc(C)cn3c2c1=O
inactive: [1] -18.1% | [2] -56.5% | [3] -60% | [4] -5% | [5] -34.7% | [6] -37.9%

CCC(=O)Oc1ccc[nH]c1=O
inactive: [1] 1.8% | [2] 21.2% | [3] 4.95% | [4] 24.6% | [5] 9.95% | [6] 14.2%

CN(C)C(=O)Nc1cccc(OS(=O)(=O)N(C)C)c1
inactive: [1] 5.4% | [2] 26.1% | [3] 23.2% | [4] -18.6% | [5] 22.9% | [6] 12.6%

COc1ccc(OCCO)cc1
inactive: [1] -10.4% | [2] -17.8% | [3] -6.85% | [4] -27.1% | [5] -22.1% | [6] -0.15%

O=C1C(=Nc2ccc(Cl)nc2)CC(c2ccccc2)N1c1ccc(Cl)nc1 (centres undefined)
inactive: [1] 7.9% | [2] 9.25% | [3] 16.1% | [4] 22.4% | [5] 3% | [6] -4%

CCOP(=O)(OCC)C1(O)CC(n2cc(C)c(=O)[nH]c2=O)OC1CO (centres undefined)
inactive: [1] 7.3% | [2] 59.1% | [3] -15.2% | [4] 27.1% | [5] -5.05% | [6] -37.7%

COc1ccc(-c2c(C#N)c(N)nc(C)c2-c2ccccc2)cc1
inactive: [1] -26.4% | [2] -10.8% | [3] -6.85% | [4] -24.6% | [5] -5.65% | [6] 16.9%

O=C1NCCS(=O)(=O)N2CCC[C@@H]12
inactive: [1] 54.4% | [2] -20% | [3] 5.1% | [4] 21.4% | [5] -19.6% | [6] -14.9%

OC1CCC2CCCCC2C1 (centres undefined)
inactive: [1] -7.3% | [2] -16.9% | [3] -15.4% | [4] -25.1% | [5] -1.95% | [6] 2.85%

COc1ccc(N(C)C(=S)c2ccccc2)cc1
inactive: [1] -49.5% | [2] -11.7% | [3] -15.4% | [4] -37.5% | [5] 0.45% | [6] -10.9%

COc1ccc2cc3n(c2c1)CCc1cc(OC)c(OC)cc1-3
inactive: [1] 13.6% | [2] -10.8% | [3] 5.9% | [4] 23.9% | [5] 3% | [6] 14.2%
